Shown are actives, neighbours in structure and some others; about 2.6% of the full set was active somewhere.
Cruzain noTriton – blocks cruzain activity in detergent-free assay; P25779; purified cruzain, Z-FR-AMC fluorescence, no detergent; Potency, µM, actives largely listed as inhibitors; actives 2.3% (n = 200,000); AID 1476; note: nearly all actives have a fitted effect of over 40% in size
Target sequence (P25779 123-467 limits assumed): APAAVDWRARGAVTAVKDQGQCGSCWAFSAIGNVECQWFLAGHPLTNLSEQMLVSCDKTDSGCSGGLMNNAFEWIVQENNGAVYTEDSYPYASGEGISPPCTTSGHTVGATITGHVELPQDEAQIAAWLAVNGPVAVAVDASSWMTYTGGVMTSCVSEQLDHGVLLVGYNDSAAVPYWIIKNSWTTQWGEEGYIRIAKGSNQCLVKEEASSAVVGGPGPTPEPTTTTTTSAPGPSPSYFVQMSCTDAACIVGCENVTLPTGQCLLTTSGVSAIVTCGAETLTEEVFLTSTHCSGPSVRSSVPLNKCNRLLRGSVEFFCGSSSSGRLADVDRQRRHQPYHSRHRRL
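Detergent-free condition (0.00005% Triton X-100) in acetate buffer pH 5.5 with DTT. 1.5 nM enzyme and compound were pre-mixed 15 min, then 2 uM Z-FR-AMC substrate added; reaction progress from fluorescence change between first and third reads (60 s).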
Cruzain Triton – inhibitors of Trypanosoma cruzi cruzain with detergent; purified cruzain, Z-FR-AMC fluorescence, 0.01% Triton; Potency, µM, usual class: inhibitors; actives 0.43% (n = 200,000); P25779; AID 1478; note: nearly all actives have a fitted effect of over 40% in size
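Detergent-containing run (0.01% Triton X-100) in acetate buffer pH 5.5 with 5 mM DTT: enzyme at 1.5 nM final, 15 min compound preincubation at room temperature, then 2 uM Z-FR-AMC substrate. Activity taken as 60 s fluorescence increase at 360/450 nm.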
Papain inh – papain (Carica papaya) inhibition counter-screen; shares compounds with Cruzain Triton; purified papain, Z-FR-AMC fluorescence cleavage; Potency, µM, most hits filed as inhibitors; actives 41% (n = 410); AID 2161; note: nearly all actives have a fitted effect of over 35% in size
Hits are given with their value; - = inactive; ? = inconclusive; . = no result shown. Calls come from the whole dose curve; as a rule, active = well fitted curve in the direction sought with a large enough effect; inconclusive = small, poorly fitted or top-dose-only effect, or another doubt; inactive = no such curve, though single readings can be large; an effect the other way counts as inactive or inconclusive.

SMILES | Cruzain noTriton | Cruzain Triton | Papain inh
Cc1cc(C)cc(-n2c(SCC(N)=O)nc3c([nH]c4ccccc43)c2=O)c1 | - | - | .
N#Cc1nc(-c2cccs2)oc1N1CCOCC1 | ? | 25.1µM | 15.8µM
O=C(O)C(Cl)(c1ccccc1)c1ccccc1 | - | - | .
CCOC(=O)C(=O)c1csc(NC(=O)COc2ccc(N(C)S(=O)(=O)c3ccc(F)cc3)cc2)n1 | - | - | .
COc1ccccc1NC(=O)CCn1cnc2ccccc2c1=O | - | - | .
CCCn1c(SCc2nc(-c3ccc(OC)c(OC)c3)no2)nnc1-c1ccccc1 | - | - | .
Cc1ccc(C(=O)Oc2oc(-c3ccco3)nc2C=Nc2ccc(Cl)cc2)cc1 | 13µM | 4µM | 14µM
Clc1ccc2[nH]c3c(NCCCN4CCOCC4)ncnc3c2c1 | 12.6µM | 15.8µM | -
CCCCCn1c(N2CCN(c3cccc(Cl)c3)CC2)nc2c1c(=O)[nH]c(=O)n2C | ? | - | .
COc1ccc(C(C)=O)cc1CSc1nc2ccccc2c(=O)n1-c1ccccc1C | ? | - | .
Cc1ccc(S(=O)(=O)N/N=C\c2cccnc2)cc1 | - | - | .
O=C(CNC(=O)C1CCCCC1)OCC(=O)c1ccc(-c2ccccc2)cc1 | . | . | -
Cc1nnc(SCC(=O)Nc2nc(-c3ccccc3)cs2)n1N | - | - | .
N#Cc1nc(-c2ccco2)oc1N1CCOCC1 | - | - | .
CCOc1cccc(-c2nnc3sc(-c4cc(OC)c(OC)cc4OC)nn23)c1 | - | - | .
COc1ccc(-c2nn3c(-c4cc(C)[nH]n4)nnc3s2)cc1 | . | . | -
CCCCCC(=O)/C=C/[C@@H]1[C@@H](C/C=C\CCCC(=O)O)[C@@H](O)C[C@H]1O | - | - | .
C[N+](C)(C)[C@H](Cc1c[nH]c(=S)[nH]1)C(=O)O | - | - | .
O=C(CNC(=O)C1CCCCC1)OCC(=O)c1ccc([N+](=O)[O-])cc1 | . | . | 15.8µM
Cc1ccc2nc(-c3ccc(SCC(=O)Nc4ccc5c(c4)OCCO5)nc3)[nH]c2c1 | - | - | .
O=C1OCCN1C(=O)[C@H]1[C@H](c2ccccc2)C(c2ccccc2)=NN1c1ccccc1 | ? | - | .
COCCNC(=O)c1ccc2c(c1)N(Cc1cccc(Cl)c1)C(=O)c1ccccc1S2=O (stereo unspecified) | - | - | .
Cc1ccc(CCNC(=O)c2c3c(nc4ccccc24)C(=O)N(C2CCCCC2)C3)cc1 | ? | - | .
O=C(N1CCOCC1)C12CCC3CC(CC(C3)C1)C2 | - | - | .
O=C(CNC(=O)C1CCCCC1)OCC(=O)c1ccc(C2CCCCC2)cc1 | . | . | -
O=S(=O)(c1ccccc1)N1CCN(c2nc3ccccc3s2)CC1 | - | - | .
Cc1cccc(C)c1OCCn1c(CCNC(=O)C2CCCCC2)nc2ccccc21 | - | 3.5µM | -
